± gives the standard deviation of the averaged measurements.
Tested on: NanoLuc luciferase (NLuc)
Experiment: residual bioluminescent signal relative to negative (DMSO) control; higher = less interference (more residual luciferase signal)
Procedure: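 Purified luciferase (FLuc 10 nM + 10 uM D-luciferin; NLuc 10 pM + 10 uM furimazine; RLuc 50 pM + 2 uM coelenterazine) in 384-well plates; metal salt pre-incubated with enzyme 10 min at RT, substrate added and luminescence read after 10 min. Signal normalised to plate DMSO negative control (% N_VALUE = x/mean neg *100); triplicate wells at 0.01, 1 and 5 mM salt.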

[1] = metal salt concentration 0.01 mM, HEPES conditions (100 mM HEPES, 0.1% BSA, pH 7.5)
[2] = metal salt concentration 0.01 mM, screening conditions (PBS, 0.1% BSA, pH 7.4)
[3] = metal salt concentration 1 mM, HEPES conditions (100 mM HEPES, 0.1% BSA, pH 7.5)
[4] = metal salt concentration 1 mM, screening conditions (PBS, 0.1% BSA, pH 7.4)
[5] = metal salt concentration 5 mM, HEPES conditions (100 mM HEPES, 0.1% BSA, pH 7.5)
[6] = metal salt concentration 5 mM, screening conditions (PBS, 0.1% BSA, pH 7.4)

| SMILES | residual bioluminescent signal [1] [%] | residual bioluminescent signal [2] [%] | residual bioluminescent signal [3] [%] | residual bioluminescent signal [4] [%] | residual bioluminescent signal [5] [%] | residual bioluminescent signal [6] [%] |
| --- | --- | --- | --- | --- | --- | --- |
| O=[N+]([O-])[O-].O=[N+]([O-])[O-].[Ni+2] [nickel(II) nitrate] | 89 ± 2 | 94.5 ± 3.8 | 87.6 ± 4.2 | 91.4 ± 1.8 | 89.9 ± 2.2 | 78.1 ± 3.4 |
| O=[N+]([O-])[O-].O=[N+]([O-])[O-].[Ca+2] [calcium nitrate] | 97.1 ± 2.3 | 96.46 ± 0.94 | 102 ± 5.5 | 97.6 ± 4.1 | 109 ± 3.1 | 92.6 ± 4.6 |
| O=[N+]([O-])[O-].O=[N+]([O-])[O-].[Cu+2] [copper(II) nitrate] | 95.5 ± 6.9 | 90.4 ± 2.7 | 0.235 ± 0.062 | 0.732 ± 0.11 | 0.689 ± 0.91 | 0.201 ± 0.12 |
| O=[N+]([O-])[O-].O=[N+]([O-])[O-].[Cd+2] [cadmium nitrate] | 93.8 ± 1.4 | 98.2 ± 1.1 | 74.64 ± 0.51 | 62.1 ± 7.8 | 84.1 ± 2.6 | 22.1 ± 1.6 |
| O=[N+]([O-])[O-].O=[N+]([O-])[O-].[Pb+2] [lead(II) nitrate] | 94 ± 3.2 | 93.8 ± 2.2 | 26.7 ± 2.9 | 88.2 ± 4.3 | 7.56 ± 0.53 | 44.2 ± 9 |
| O=[N+]([O-])[O-].[Na+] [sodium nitrate] | 89.7 ± 1.5 | 96.7 ± 2.3 | 91.8 ± 4.2 | 93.2 ± 3.3 | 102 ± 2.5 | 94.1 ± 2.8 |
| O=[N+]([O-])[O-].O=[N+]([O-])[O-].O=[N+]([O-])[O-].[Ga+3] [gallium(III) nitrate] | 96.1 ± 2.9 | 99.5 ± 2.3 | 70.9 ± 6.9 | 83 ± 7.1 | 8.8 ± 1.5 | 0.649 ± 0.57 |
| O=[N+]([O-])[O-].[Ag+] [silver nitrate] | – | 28 ± 4.6 | – | 1.98 ± 0.46 | – | 2.05 ± 0.58 |

— the supplement of paper PMC11628255, “Interference of metal ions on the bioluminescent signal of firefly, Renilla, and NanoLuc luciferases in high-throughput screening assays” (Frontiers in Chemistry, 2024)
